Test results published in PubChem BioAssay AID624330 (Southern Research Specialized Biocontainment Screening …, 2012).
Screen size: about 340,000 compounds; about 2,100 (0.62%) were called active.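 How the source made its calls: active means first-screen hits whose inhibition reached a set limit at any dose in the follow-up dose series; inconclusive means inhibition above the set first-screen limit but never retested; inactive means the rest.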 These entries were drawn from the full list. Entries with a potency or affinity are not part of this list.

Biological target: Rac GTPase-activating protein 1 (Homo sapiens) (UniProt Q9H0H5)
Test: blockers of MgcRacGAP-driven Rac1 GTP hydrolysis – biochemical, ADP Hunter fluorescence, primary and confirmatory, confirmation (AID 624330);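 further: fluorescence reports GDP produced by GAP-driven GTP hydrolysis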
Conditions: MgcRacGAP-stimulated Rac1 GTP hydrolysis, at 30 µM, hits give high values, GST-tagged Rac1 F28L mutant substrate

Sequence of Rac GTPase-activating protein 1 (Homo sapiens) (Q9H0H5 whole entry, looked up): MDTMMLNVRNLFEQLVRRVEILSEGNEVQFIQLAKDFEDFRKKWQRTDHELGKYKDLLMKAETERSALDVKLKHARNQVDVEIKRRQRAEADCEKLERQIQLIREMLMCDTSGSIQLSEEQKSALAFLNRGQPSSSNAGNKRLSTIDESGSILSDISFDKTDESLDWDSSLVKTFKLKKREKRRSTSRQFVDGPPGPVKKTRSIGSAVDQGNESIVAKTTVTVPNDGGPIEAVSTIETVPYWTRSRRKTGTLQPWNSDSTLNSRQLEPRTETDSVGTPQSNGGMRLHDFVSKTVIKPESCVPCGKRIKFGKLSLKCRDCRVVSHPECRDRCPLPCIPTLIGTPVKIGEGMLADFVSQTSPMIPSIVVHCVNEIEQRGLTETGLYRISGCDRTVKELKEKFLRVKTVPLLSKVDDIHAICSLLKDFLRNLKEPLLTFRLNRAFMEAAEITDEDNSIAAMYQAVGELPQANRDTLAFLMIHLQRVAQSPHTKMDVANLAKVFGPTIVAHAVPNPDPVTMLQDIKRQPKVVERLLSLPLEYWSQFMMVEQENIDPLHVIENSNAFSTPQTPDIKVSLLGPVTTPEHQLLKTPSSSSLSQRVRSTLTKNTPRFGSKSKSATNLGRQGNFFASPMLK

inhibition, inactive:
CCN(CC(=O)NCc1cccs1)C(=O)c1cccc(S(=O)(=O)N2CC(C)OC(C)C2)c1 (centres undefined) -2.83%, O=C(Cn1ncc2c1-c1ccccc1OC2)N1CCc2ccccc21 2.35%, CCCCOc1ccc(C(=O)N/C(=C/C=C/c2ccccc2)C(=O)NCCCO)cc1 12.1%, COC(=O)/C(C#N)=C1/C=Cc2ccccc2N1 -5.37%, O=S1c2ccccc2Nc2ccccc21 18.2%, O=C(Cn1cc(C(=O)C(F)(F)F)c2ccccc21)Nc1ccccc1F 13.4%, O=C(O)C1(C(=O)O)CCCC1 1.88%, NC[C@H]1O[C@H](O[C@H]2[C@H](O)[C@@H](O[C@H]3O[C@H](CO)[C@@H](O)[C@H](N)[C@H]3O)[C@H](N)C[C@@H]2N)[C@H](N)C[C@@H]1O 6.29%, O=C(CCCCO)CCCCCCCC[C@H]1N[C@H](CO)[C@H](O)[C@@H]1O[C@@H]1O[C@H](CO)[C@@H](O)[C@H](O)[C@H]1O 6.38%, Cc1ccc(S(=O)(=O)N2CCN(C(=O)c3ccc(N4CCCCC4)c([N+](=O)[O-])c3)CC2)cc1 6.99%, COCCCC1CCN(C(=O)C2CCC(=O)N(Cc3cccc(F)c3)C2)CC1 (centres undefined) 7.1%, O=S(=O)(/C(=C/c1ccc(C(F)(F)F)cc1)c1nc2ccccc2[nH]1)c1ccccc1 4.87%, CN1CCc2c1nc1ccccc1c2N (tested in a mixture with another compound) 13.1%, Cc1cccc2c(N)c3c(nc12)CCCC3 (tested in a mixture with another compound) 16.8%, COc1ccc(CNC(=O)Cn2cc3c(n2)CCCCC3)cc1 7.34%, O=C1OC(c2ccccc2)=N/C1=C\N1CCCCC1 -1.27%, O=C1OC(c2ccccc2)=C/C1=C/N1CCCCC1 30.7%, CCN(C(=O)c1c(C)noc1C)c1c(N)n(Cc2ccccc2)c(=O)[nH]c1=O 5.68%, CCn1c(=O)c(C(=O)NCc2ccc(F)cc2)c(O)c2ccccc21 10.4%, CSc1ccc(C#N)cc1NC(=O)c1ccc(Cl)cc1Cl 7.34%, NC1=NC(=O)/C(=C\c2cccs2)S1 -1.57%, NC1=NC(=O)/C(=C/c2cccs2)S1 4.92%, CCCn1c(N)c(C(=O)CSc2nnc(-c3cccs3)n2C2CC2)c(=O)[nH]c1=O 1.21%, O=C(CCN1CCN(c2ccccc2)CC1)NNC(=O)c1ccccc1 10.2%
